Experimental findings from the supplement of paper PMC6555819 are described below.

Holding throughout (assay): PBM binding z-score (relative to random genomic background probes); higher = stronger binding; sequences stand for … in GC…GCGATTGACAGCGTAGAATGAAGG
Assay [1] relates to FXR:RXRa (NR concentration 270 nM, RXRa partner concentration 90 nM). Put shortly: (§1)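 Binding z-scores take random background probes as their reference. They come from custom Agilent 4×180K protein-binding microarrays incubated 1 h with ligand-free nuclear receptor dimers, with antibodies against each partner (one per run) detecting binding. Scanned fluorescence was regression-normalized.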

The subject of assay [2] is LXRa:RXRa (NR concentration 270 nM, RXRa partner concentration 90 nM). Put shortly: as §1
The subject of assay [3] is LXRa homodimer (NR concentration 270 nM). A digest of the protocol: as §1
Assay [4] has as its system LXRb:RXRa (NR concentration 270 nM, RXRa partner concentration 90 nM). Put shortly:
as §1

Assay [5] relates to LXRb homodimer (NR concentration 270 nM). Put shortly:
as §1

Assay [6] deals with PPARa:RXRa (NR concentration 270 nM, RXRa partner concentration 90 nM). Put shortly:
as §1

Assay [7] concerns PPARg:RXRa (NR concentration 180 nM, RXRa partner concentration 90 nM). A digest of the protocol: as §1
Assay [8] concerns PPARg:RXRa 270nM:90nM, anti-RXR (NR concentration 270 nM, RXRa partner concentration 90 nM). A digest of the protocol: as §1
In assay [9] the test system is PPARg:RXRa 30nM:10nM, anti-RXR (NR concentration 30 nM, RXRa partner concentration 10 nM). Put shortly:
as §1

The test system of assay [10] is PPARg:RXRa 90nM:30nM, anti-RXR (NR concentration 90 nM, RXRa partner concentration 30 nM). A digest of the protocol: as §1
Assay [11] concerns PPARg:RXRa DBDmut IVT, anti-RXR (DBD mutation: RXRa K156A/R161A, NR concentration 270 nM, RXRa partner concentration 90 nM). A digest of the protocol: as §1
In assay [12] the test system is PPARg:RXRa IVT, anti-PPARg (NR concentration 270 nM, RXRa partner concentration 90 nM). A digest of the protocol:
as §1

Assay [13] deals with PPARg DBDmut:RXRa IVT, anti-PPARg (DBD mutation: PPARg1 K132A/R137A, NR concentration 270 nM, RXRa partner concentration 90 nM). A digest of the protocol: as §1
Assay [14] deals with PPARg DBDmut IVT, anti-PPARg (DBD mutation: PPARg1 K132A/R137A, NR concentration 270 nM). A digest of the protocol:
as §1

Assay [15] relates to PPARg homodimer (NR concentration 180 nM). Put shortly:
as §1

Assay [16] has as its system PXR:RXRa (NR concentration 270 nM, RXRa partner concentration 90 nM). A digest of the protocol:
as §1

Assay [17] concerns PXR homodimer (NR concentration 270 nM). Put shortly: as §1
For assay [18], the system named is RARa:RXR (NR concentration 270 nM, RXRa partner concentration 90 nM). Put shortly: as §1
Assay [19] relates to RARa homodimer (NR concentration 270 nM). A digest of the protocol: as §1
Assay [20] deals with RARb:RXRa (NR concentration 270 nM, RXRa partner concentration 90 nM). A digest of the protocol:
as §1

Turning to GGAACGAAGGCAAAGTTGATAGCATCTGTCGACG, the PBM binding z-score is -0.685 in assay [1]; -0.726 in assay [2]; -0.64 in assay [3]; -0.769 in assay [4]; -1.04 in [5]; 1.16 in assay [6]. Further, the PBM binding z-score is 2.69 in [7]; 4.58 in [8]; 2.36 in assay [9]; 4.01 in assay [10]; -0.211 in assay [11]; 0.452 in assay [12]. Further, the PBM binding z-score in assay [13] was -0.0938; in [14] it was 0.0461; in [15] it was -0.879; in [16], -0.707; in assay [17], -0.569; in [18], -0.458. The PBM binding z-score in assay [19] was -0.886; in [20], -0.337.
Turning to CAAATTAGGTCAAGAGGTCAAAGTCCGCTTCCCG, the PBM binding z-score came to 7.34 in assay [1]; 6.64 in assay [2]; 6.19 in assay [3]; 6.05 in assay [4]; 2.41 in assay [5]; 6.6 in assay [6]. The PBM binding z-score in assay [7] turned out to be 9.93; in assay [8], 8.63; in assay [9], 8.32; in [10], 9.12; in [11] it was 8.5; in assay [12], 8.22. Further, the PBM binding z-score in assay [13] was 3.42; in assay [14] it was 1.71; in [15] it was 8.6; in assay [16], 6.49; in [17] it was 3.51; in [18] it was 8.33. Moreover, the values for the PBM binding z-score in assay [19] and in assay [20] were 5.28 and 5.74, respectively.
As to ACTCGCAGGACAAAGGTCAGAGCTACGCCAGTGA, the PBM binding z-score turned out to be 3.77 in [1]; 4.15 in [2]; 1.13 in assay [3]; 3.23 in assay [4]; 0.178 in assay [5]; 4.75 in assay [6]. Also, the PBM binding z-score in assay [7] came out at 7.12; in [8], 6.87; in [9], 5.49; in assay [10], 6.99; in [11], 0.731; in assay [12], 2.9. In addition, the PBM binding z-score is 0.371 in assay [13]; -0.29 in assay [14]; 1.88 in assay [15]; 3.6 in assay [16]; 0.075 in assay [17]; 4.72 in assay [18]. Also, the PBM binding z-score in assay [19] stood at 0.499; in [20] it was 4.29.
As to ACTAGTTAGTCAGCTGAGGTCACACACAATTCGG, the PBM binding z-score in assay [1] worked out at 2.63; in assay [2], 3.5; in assay [3] it was 2.52; in assay [4] it was 3.72; in assay [5] it was 0.931; in assay [6], 3.87. Moreover, the PBM binding z-score came out at 1.72 in assay [7]; 1.98 in assay [8]; 0.769 in [9]; 1.49 in assay [10]; 0.771 in assay [11]; 2.31 in assay [12]. For the same sequence, the PBM binding z-score in assay [13] stood at 0.856; in assay [14], 0.622; in assay [15], 2.26; in [16], 5.14; in [17], 1.6; in [18] it was 5.01. Also, the figures for the PBM binding z-score in assay [19] and in [20] were 1.35 and 3.3, respectively.
As for TCTTGTAGATCAGCAGGTTTAGAAAGCTGGCCAA, the PBM binding z-score was -0.241 in [1]; -0.13 in assay [2]; -0.52 in [3]; 0.0239 in assay [4]; -0.59 in assay [5]; 0.117 in assay [6]. The PBM binding z-score in assay [7] is -0.901; in [8] it was 0.915; in assay [9], 2.13; in assay [10], 1.23; in [11] it was 1.21; in assay [12], -0.135. For the same sequence, the PBM binding z-score is -0.815 in [13]; -0.0639 in assay [14]; -0.866 in [15]; -0.251 in assay [16]; -0.893 in [17]; -0.334 in assay [18]. In addition, the results for the PBM binding z-score in assay [19] and in [20] were -0.74 and -0.387, respectively.
Consider TCTAGTTGGTCAACGGTCACACACTCGAAATGCG, for which the PBM binding z-score was 0.705 in [1]; 0.745 in [2]; 0.892 in [3]; 1.04 in assay [4]; 0.0272 in assay [5]; 2.38 in [6]. For the same sequence, the PBM binding z-score in assay [7] worked out at 3.99; in assay [8] it was 5.35; in [9], 4.78; in assay [10] it was 5.32; in [11], 2.4; in [12] it was 2.99. Further, the PBM binding z-score in assay [13] is 0.499; in assay [14], 0.932; in [15] it was 1.48; in assay [16], 0.697; in assay [17] it was 0.127; in [18], 0.78. The PBM binding z-score is 1.23 in [19] and 2.31 in assay [20].
On to ATACCAAGGTAATCGTGAGGTCGTTGATACTAAC, for which the PBM binding z-score amounted to 1.31 in [1]; 1.48 in assay [2]; 0.673 in [3]; 1.29 in assay [4]; 0.295 in assay [5]; 1.38 in assay [6]. For the same sequence, the PBM binding z-score was 0.484 in [7]; 0.308 in assay [8]; -0.0613 in assay [9]; 0.22 in assay [10]; 0.339 in assay [11]; 0.661 in [12]. Besides, the PBM binding z-score in assay [13] came out at 0.385; in [14], 0.929; in [15] it was 0.827; in assay [16] it was 2.55; in assay [17], 1.36; in assay [18], 2.06. The PBM binding z-score is -0.0819 in assay [19] and 1.07 in assay [20].
